# According to PubChem BioAssay (Tox21):
# Several values for one entry are separate records, joined by “and”; a condition that tells them apart may be missing. Equal values may be shown once. Records with an inconclusive call do not appear. Where a call stands in place of a potency, no number is given. Some compounds were tested as several samples or in several runs, with calls that do not always agree. Activity calls are given as the source filed them. Unless noted, calls come from the whole dose curve; as a rule, active = well fitted curve in the direction sought with a large enough effect in the repeat runs; inconclusive = weak or mixed curves; inactive = no such curve, though single readings can be large; an effect the other way counts as inactive or inconclusive.
# Tests used:
# [1] = A CellTox Green Cytotoxicity Assay to monitor cytotoxicity in HepG2 cells - 8 hour (AID 1224890); note: nearly all actives have a fitted effect of over 45% in size; note: potency is the fitted concentration of half-maximal effect
# In short: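 Continuous culture of HepG2 cells with a membrane-impermeant DNA dye; rising fluorescence marks dead cells. Compound exposure lasted up to 40 h at 37 C, with reads every 8 h from 0 h.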
# [2] = qHTS assay to identify small molecule antagonists of the estrogen receptor alpha (ER-alpha) signaling pathway using the BG1 cell line in the presence of 0.1 nM 17-beta-estradiol - cell viability counter screen (AID 1259241); note: nearly all actives have a fitted effect of over 40% in size
# In short: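 Viability in VM7Luc4E2 cells after 22 hr compound exposure under 0.1 nM 17beta-estradiol stimulation, by CellTiter-Fluor.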
# [3] = qHTS assay to identify small molecule antagonists of the androgen receptor (AR) signaling pathway using the MDA cell line in the presence of 0.5 nM R1881 - cell viability counter screen (AID 1259242); note: nearly all actives have a fitted effect of over 45% in size
# In short: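 Fluorescence from CellTiter-Fluor, which reports protease activity of live cells, was read 30 min after reagent addition to MDA-kb2 cells that had been incubated 16 hr with compound and 0.5 nM R1881.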
# [4] = biological target: Estrogen receptor (Homo sapiens) (UniProt P03372); assay: qHTS assay to identify small molecule antagonists of the estrogen receptor alpha (ER-alpha) signaling pathway using the BG1 cell line in the presence of 0.1 nM 17-beta-estradiol (AID 1259244); note: nearly all actives have a fitted effect of over 50% in size
# In short: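 Quantitative high-throughput screen in VM7Luc4E2 cells: compound plus 0.1 nM E2 (final), 22 h, 37C, 5% CO2; ONE-Glo added, 30 min room temperature, luminescence measured.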
# [5] = qHTS assay to identify small molecule HDAC inhibitors (AID 1259364); note: top concentration of the series differs between compounds; nearly all actives have a fitted effect of over 45% in size
# In short: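 Endogenous HDAC class I/II activity was measured in wild-type HCT-116 cells by HDAC-Glo luminescence after 2 h compound treatment.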
# [6] = qHTS assay to identify small molecule HDAC inhibitors - cell viability counter screen (AID 1259365); note: series mostly up to about 92 µM; nearly all actives have a fitted effect of over 50% in size
# In short: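 Cytotoxicity was gauged in wild-type HCT-116 cells after a brief 2hr treatment with DMSO-dissolved compounds at 37C and 5% CO2, using CellTiter-Glo luminescence developed for 30min at room temperature.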
# [7] = qHTS assay to identify small molecule antagonists of the sonic hedgehog signaling (Shh) pathway - cell viability counter screen (AID 1259367); note: nearly all actives have a fitted effect of over 55% in size; note: potency is the fitted concentration of half-maximal effect
# In short: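 Cells: 3T3 Gli1-Luc, 2,000/well, 4 hr pre-incubation. Compounds in DMSO, then conditioned medium. Incubation 24 hr, 37C, 5% CO2. CellTiter-Fluor at 23 hr, 1 hr, fluorescence.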
# [8] = qHTS assay to identify small molecule agonists of the sonic hedgehog signaling (Shh) pathway - cell viability counter screen (AID 1259366); note: nearly all actives have a fitted effect of over 50% in size
# In short: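 Stable Gli1-Luc NIH/3T3 clone, 2,000 cells/well. Compound exposure 24hr at 37C. Read-out: CellTiter-Fluor fluorescence.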
# [9] = qHTS assay to identify small molecule phospholipidosis (PLD) inducers (AID 1259344; active = well fitted curve in the direction sought with a large enough effect; an effect the other way counts as inactive or inconclusive)
# In short: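 Phospholipidosis is scored by imaging LipidTOX-stained pits in HepG2 cells exposed to compound for 24 h at 37 C; pit counts and integrated intensities per well and per cell serve as outputs.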
# Estrogen receptor (Homo sapiens), sequence (P03372 whole entry, looked up): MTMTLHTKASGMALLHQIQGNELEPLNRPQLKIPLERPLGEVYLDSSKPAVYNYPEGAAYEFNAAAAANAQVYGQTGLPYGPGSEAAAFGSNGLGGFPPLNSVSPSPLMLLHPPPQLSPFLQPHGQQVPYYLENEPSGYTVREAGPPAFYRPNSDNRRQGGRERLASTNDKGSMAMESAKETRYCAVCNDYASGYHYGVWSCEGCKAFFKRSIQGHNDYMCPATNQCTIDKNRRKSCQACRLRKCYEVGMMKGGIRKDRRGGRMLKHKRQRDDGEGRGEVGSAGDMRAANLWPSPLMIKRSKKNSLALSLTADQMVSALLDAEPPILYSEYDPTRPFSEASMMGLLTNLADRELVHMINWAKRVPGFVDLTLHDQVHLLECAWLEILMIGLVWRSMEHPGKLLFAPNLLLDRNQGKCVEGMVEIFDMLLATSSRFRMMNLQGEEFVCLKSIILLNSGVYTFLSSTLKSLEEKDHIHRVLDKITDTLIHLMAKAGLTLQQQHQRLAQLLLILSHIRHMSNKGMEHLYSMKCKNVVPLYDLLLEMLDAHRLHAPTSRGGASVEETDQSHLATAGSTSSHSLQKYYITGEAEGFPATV
smiles,measurement,setting,value
O=[N+]([O-])c1ccc(F)cc1F,Potency,[1],inactive
same,outcome,[2],inactive
same,Potency,[3],inactive
same,outcome,[4],inactive
same,Potency,[5],inactive
same,outcome,[6],inactive
same,Potency,[7],inactive
CCCCC/C=C\CCC=O,Potency,[1],inactive
same,outcome,[2],inactive
same,Potency,[3],inactive
same,outcome,[4],inactive
same,Potency,[5],inactive
same,outcome,[6],inactive
same,Potency,[8],inactive
same,Potency,[7],inactive
NC(=O)Nc1ccccc1,Potency,[1],inactive
same,outcome,[2],inactive
same,Potency,[3],inactive
same,outcome,[4],inactive
same,Potency,[5],inactive
same,outcome,[6],inactive
same,Potency,[7],inactive
CCS(=O)(=O)c1ccc(OC)c(C(=O)OC)c1,Potency,[1],inactive
same,outcome,[2],inactive
same,Potency,[3],inactive
same,outcome,[4],inactive
same,Potency,[5],inactive
same,outcome,[6],inactive
same,Potency,[8],inactive
same,Potency,[7],inactive
CCCCCSCCCCC,Potency,[1],inactive
same,outcome,[2],inactive
same,Potency,[3],inactive
same,outcome,[4],inactive
same,Potency,[5],inactive
same,outcome,[6],inactive
same,Potency,[8],inactive
same,Potency,[7],inactive
C=CCCCCCCCCC=O,Potency,[1],inactive
same,outcome,[2],inactive
same,Potency,[3],inactive
same,outcome,[4],inactive
same,Potency,[5],inactive
same,outcome,[6],inactive
same,Potency,[8],inactive
same,Potency,[7],inactive
Cc1c(O)cccc1O,Potency,[1],inactive
same,outcome,[2],inactive
same,Potency,[3],inactive
same,outcome,[4],inactive
same,Potency,[5],inactive
same,outcome,[6],inactive
same,Potency,[8],inactive
same,Potency,[7],inactive
CCO[Si](CCC1CCC2OC2C1)(OCC)OCC (stereo not drawn),Potency,[1],inactive
same,outcome,[2],inactive
same,Potency,[3],inactive
same,outcome,[4],inactive
same,Potency,[5],inactive
same,outcome,[6],inactive
same,Potency,[8],inactive
same,Potency,[7],inactive
CCOC(=O)c1ccc(C)cc1,Potency,[1],inactive
same,outcome,[2],inactive
same,Potency,[3],inactive
same,outcome,[4],inactive
same,Potency,[5],inactive
same,outcome,[6],inactive
same,Potency,[8],inactive
same,Potency,[7],inactive
CCC=O,Potency,[1],inactive
same,outcome,[2],inactive
same,Potency,[3],inactive
same,outcome,[4],inactive
same,Potency,[5],inactive
same,Potency,[8],inactive
same,Potency,[7],inactive
COC(=O)NN,Potency,[1],inactive
same,outcome,[2],inactive
same,Potency,[3],inactive
same,outcome,[4],inactive
same,Potency,[5],inactive
same,outcome,[6],inactive
same,Potency,[7],inactive
CC(=O)CC(C)(C)C1CCCCC1,Potency,[1],inactive
same,outcome,[2],inactive
same,Potency,[3],inactive
same,outcome,[4],inactive
same,Potency,[5],inactive
same,outcome,[6],inactive
same,Potency,[7],inactive
CCOC(C)(C)C,Potency,[1],inactive
same,outcome,[2],inactive
same,Potency,[3],inactive
same,outcome,[4],inactive
same,Potency,[5],inactive
same,outcome,[6],inactive
same,Potency,[7],inactive
COc1ccc2c(c1)CCCC2=O,Potency,[1],inactive
same,outcome,[2],inactive
same,Potency,[3],inactive
same,outcome,[4],inactive
same,Potency,[5],inactive
same,outcome,[6],inactive
same,Potency,[8],inactive
same,Potency,[7],inactive
Cc1ccc(C#N)cc1,Potency,[1],inactive
same,outcome,[2],inactive
same,Potency,[3],inactive
same,outcome,[4],inactive
same,Potency,[5],inactive
same,outcome,[6],inactive
same,Potency,[8],inactive
same,Potency,[7],inactive
CC1=CC(C)C(C=O)CC1 (stereo not drawn),Potency,[1],inactive
same,outcome,[2],inactive
same,Potency,[3],inactive
same,outcome,[4],inactive
same,Potency,[5],inactive
same,outcome,[6],inactive
same,Potency,[8],inactive
same,Potency,[7],inactive
CCCCCCCCCCCCCC=O,cytotoxicity increase,[1],5.89% [at 6.97 µM] (inactive)
same,"activity change, negative = cytotoxicity",[2],4.83% [at 8.39 µM] (inactive)
same,"viability change, negative = cytotoxic",[3],-0.255% [at 8.39 µM] (inactive)
same,"activity change, negative = inhibition",[4],5.09% [at 8.39 µM] (inactive)
same,"activity change, negative = inhibition",[5],-0.0684% [at 8.39 µM] (inactive)
same,"activity change, negative = cytotoxicity",[6],1.26% [at 8.39 µM] (inactive)
same,"viability change, negative = cytotoxic",[8],5.21% [at 8.39 µM] (inactive)
same,"viability change, negative = cytotoxic",[7],0.0972% [at 8.39 µM] (inactive)
C=C[Si](OC(=C)C)(OC(=C)C)OC(=C)C,Potency,[1],inactive
same,outcome,[2],inactive
same,Potency,[3],inactive
same,outcome,[4],inactive
same,Potency,[5],inactive
same,outcome,[6],inactive
same,Potency,[8],inactive
same,Potency,[7],inactive
C[C@](N)(Cc1ccc(O)cc1)C(=O)O,cytotoxicity increase,[1],-1.36% [at 6.97 µM] (inactive)
same,"activity change, negative = cytotoxicity",[2],0.275% [at 8.39 µM] (inactive)
same,"viability change, negative = cytotoxic",[3],2.64% [at 8.39 µM] (inactive)
same,"activity change, negative = inhibition",[4],-5.6% [at 8.39 µM] (inactive)
same,Potency,[9],inactive
same,"viability change, negative = cytotoxic",[7],4.1% [at 8.39 µM] (inactive)
O=c1n(CCO)c(=O)n(CCO)c(=O)n1CCO,Potency,[1],inactive and 38.9 µM (active)
same,outcome,[2],inactive
same,Potency,[3],inactive
same,outcome,[4],inactive
same,Potency,[5],inactive
same,Potency,[8],inactive
same,Potency,[7],inactive and 54.5 µM (active)
CC/C=C\CCOC(C)=O,Potency,[1],inactive
same,outcome,[2],inactive
same,Potency,[3],inactive
same,outcome,[4],inactive
same,Potency,[5],inactive
same,outcome,[6],inactive
same,Potency,[8],inactive
same,Potency,[7],inactive
C=CCS(=O)(=O)O,Potency,[1],inactive
same,outcome,[2],inactive
same,Potency,[3],inactive
same,outcome,[4],inactive
same,Potency,[5],inactive
same,outcome,[6],inactive
same,Potency,[8],inactive
same,Potency,[7],inactive
CCOC(=O)CCC(C)=O,Potency,[1],inactive
same,outcome,[2],inactive
same,Potency,[3],inactive
same,outcome,[4],inactive
same,Potency,[5],inactive
same,outcome,[6],inactive
same,Potency,[8],inactive
same,Potency,[7],inactive
CN(C)CCCNCCCN(C)C,Potency,[1],inactive
same,outcome,[2],inactive
same,Potency,[3],inactive
same,outcome,[4],inactive
same,Potency,[5],inactive
same,outcome,[6],inactive
same,Potency,[7],inactive
CC(=O)c1ccccc1O,Potency,[1],inactive
same,outcome,[2],inactive
same,Potency,[3],inactive
same,outcome,[4],inactive
same,Potency,[5],inactive
same,outcome,[6],inactive
same,Potency,[8],inactive
same,Potency,[7],inactive
CC(C)(C)NCCNC(C)(C)C,Potency,[1],inactive
same,outcome,[2],inactive
same,Potency,[3],inactive
same,outcome,[4],inactive
same,Potency,[5],inactive
same,outcome,[6],inactive
same,Potency,[8],inactive
same,Potency,[7],inactive
CC(=O)OC/C=C(\C)CC/C=C(\C)CCC=C(C)C,Potency,[1],inactive
same,outcome,[2],inactive
same,Potency,[3],inactive
same,outcome,[4],inactive
same,Potency,[5],inactive
same,outcome,[6],inactive
same,Potency,[7],inactive
CO[Si](CCCOCC1CO1)(OC)OC (stereo not drawn),Potency,[1],inactive
same,outcome,[2],inactive
same,Potency,[3],inactive
same,outcome,[4],inactive
same,Potency,[5],inactive
same,outcome,[6],inactive
same,Potency,[8],inactive
same,Potency,[7],inactive
